The results in this text go back to PubChem BioAssay AID624267 (The Scripps Research Institute Molecular Screening Center, 2012).

Molecules are shown by their SMILES. Hit rate of the full screen: of about 360,000 compounds, about 1,400 (0.39%) were called active. The sample holds actives, similar compounds and a random draw of the others, so the mix is not that of the screen. Values without a mark were called inactive. No stated cut-off is given here; in the data, active means inhibition above about 21%; inactive means the rest.

The target of this test is Receptor-interacting serine/threonine-protein kinase 2 (Homo sapiens) (UniProt O43353). Briefly: NOD2-RIPK2 binding disruptors in cells, primary screen, fluorescence, CHO cells, BLA complementation (AID 624267).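 Further: 0% = vehicle only and 100% = reference blocker.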 Conditions: CHO BLA complementation NOD2-RIPK2, CCF4 ratio; at 4.98 µM; hits give high values.
Receptor-interacting serine/threonine-protein kinase 2 (Homo sapiens), sequence (O43353 whole entry, looked up): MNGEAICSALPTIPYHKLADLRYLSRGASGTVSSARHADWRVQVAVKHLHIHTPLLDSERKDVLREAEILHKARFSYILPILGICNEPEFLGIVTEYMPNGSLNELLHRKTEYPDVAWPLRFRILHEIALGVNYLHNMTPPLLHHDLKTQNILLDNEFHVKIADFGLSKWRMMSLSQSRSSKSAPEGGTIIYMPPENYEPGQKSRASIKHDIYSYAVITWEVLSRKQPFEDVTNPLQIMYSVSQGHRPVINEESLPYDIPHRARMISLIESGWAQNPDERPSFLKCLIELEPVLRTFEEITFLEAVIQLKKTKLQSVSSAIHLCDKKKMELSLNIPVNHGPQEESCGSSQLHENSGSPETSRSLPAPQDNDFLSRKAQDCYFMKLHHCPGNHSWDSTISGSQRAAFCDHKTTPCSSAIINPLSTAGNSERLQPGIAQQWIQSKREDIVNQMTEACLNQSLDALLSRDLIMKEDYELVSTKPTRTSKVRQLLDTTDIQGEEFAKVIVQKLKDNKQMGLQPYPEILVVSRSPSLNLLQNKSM
A word on the inhibition: it is the relative decrease from the control value, in per cent. As for `CCOC(=O)C1=C(C)N(C[C@@H]2CC[C@@H](Cc3ccc(-c4ccccc4)cc3)O2)C(=O)NC1c1ccc([N+](=O)[O-])cc1` (some centres not stated), the inhibition is 22.2% (active).
As for `O=C(CN1C(=O)NC2(CCOc3ccccc32)C1=O)Nc1cccc([N+](=O)[O-])c1` (configuration not stated), the figure is 5.36%.
For the molecule `c1csc(-c2nnc(COc3ncnc4sccc34)o2)c1`, the inhibition is 2.97%.
Turning to `Cc1ccc2[nH]c(C)c(CCNC(=O)NC3CCCCC3)c2c1`, the inhibition is 10.4%.
In the case of `CNC(=S)N/N=C/c1ccc(OCc2ccccc2)c(Br)c1`, the inhibition is 33.9% (active).
Consider `O=C(CCCN1C(=O)CSc2ncccc21)N1CCN(c2cccc(C(F)(F)F)c2)CC1`, for which the inhibition was 3.16%.
As for `CCN(C(=O)CSc1cccc[n+]1[O-])c1ccccc1`, the figure is 1.91%; as for `CC(=O)Oc1ccc(C)cc1N1C(=O)c2ccc(C(=O)O)cc2C1=O`, -5.17%; as for `CN(CC(=O)Nc1ccc(F)cc1)CC(=O)N1CCCCC1`, 3.04%.
With `COc1cc(NS(=O)(=O)c2ccc3ccccc3c2)c2ncccc2c1`, the inhibition is 29.3% (active).
For `COc1ccc(C(C)=O)cc1CN1C(=O)NC2(CCCCC2C)C1=O` (configuration not stated) the value was -6.26%; for `CN(C)S(=O)(=O)c1cccc(C(=O)OCC(=O)N2CCCC2=O)c1`, -8.86%; for `O=C1/C(=C/c2cccs2)CCC1C1CCCC1` (configuration not stated), -6.88%.
For `CC(=O)Nc1ccc(C=Cc2ccc([N+](=O)[O-])cc2)cc1` the value was 23.5% (active).
Take `Cc1ccccc1CNC(=O)CCC(=O)N1Cc2ccccc2Oc2ncccc21`: the inhibition was -3.11%.
For `C/C(CC(C)C)=N\Oc1nc(C)cc(C)n1` the value was -7.31%.
Turning to `CC(C)(C)C1CCC(C(=O)NCC(c2cccs2)N2CCOCC2)CC1` (configuration not stated), the inhibition was 2.5%.
For `CCN(CC)S(=O)(=O)c1ccc2[nH]c(=O)cc(C(=O)N(C)C3CCS(=O)(=O)C3)c2c1` (configuration not stated) the value was -6.75%.
Regarding `O=C1C(=O)N(c2ccccc2)c2ccccc21`, the inhibition was 9.77%.
As for `CN1CCN(/N=C/c2ccc(C#N)cc2)CC1`, the figure is -13.1%.
As for `NC(Cc1ccccc1)c1csc(Nc2cc(Oc3ccccc3)ncn2)n1` (configuration not stated), the figure is -5.36%; as for `N#Cc1cccc(NC(=O)COC(=O)c2ccccc2C(=O)c2ccc(Cl)c([N+](=O)[O-])c2)c1`, 39.9% (active).
Take `O=C(/C=C(O)/C=C/c1ccc(O)cc1)/C=C/c1ccc(O)cc1`: the inhibition was 56.9% (active).
For `Cc1ccccc1CS(=O)(=O)CC1(O)CCN(C(=O)c2cccc(C(F)(F)F)c2)CC1` the value was -2.24%.
With `O=C(O)CC(Cc1ccccc1)C(=O)Nc1ccc([N+](=O)[O-])cc1` (configuration not stated), the inhibition is -1.04%.
For the molecule `C[C@@H]1CN([C@H](C)CO)C(=O)c2cc(-c3ccc(F)cc3)cnc2O[C@H]1CN(C)C(=O)c1ccc(F)cc1`, the inhibition was -5.43%.
On to `O=[N+]([O-])c1ccc(COc2ccccc2CN2CCOCC2)cc1`, for which the inhibition is -0.03%.
Consider `CCOc1ccc(/C(O)=C2/C(=O)C(=O)N(Cc3cccnc3)C2c2ccc(N(C)C)cc2)c(C)c1` (configuration not stated), for which the inhibition is -5.35%.
As for `CC(=O)Nc1ccc(NC(=O)C(C)OC(=O)c2ccccc2C(=O)c2ccc(Cl)c([N+](=O)[O-])c2)cc1` (configuration not stated), the figure is 3.48%.
`Cc1ccnc(NC(=O)CCC(=O)N(CC(=O)NCCc2ccccc2)Cc2cccs2)c1`: the inhibition is 0.75%.
Regarding `COc1ccc2c(c1OC)C(=O)OC2Nc1nc(-c2ccccc2)cs1` (configuration not stated), the inhibition was 21.7% (active).
Regarding `Cc1cccc(CS(=O)(=O)c2ncc(Cl)c(C(=O)Nc3ccc(F)cc3)n2)c1`, the inhibition is 95.7% (active).
For `CCc1ccc(OC2(C)CCN(CCOc3ccc(C)cc3)C2)cc1` (configuration not stated) the value was 0.79%; for `Cc1cccc(N2Cc3ccccc3C2=NC(=O)c2ccc(Cl)nc2)c1`, 1.35%; for `CCc1nn(CCCC(=O)Nc2ccc(C)cc2C)c(=O)c2cc3occc3n12`, 4.65%.
As for `Cn1c(SCC(=O)NC2CCCCC2)nnc1-c1ccc(N)cc1`, the figure is -8.42%; as for `O=C1C=C(c2ccc(Cl)cc2)C(=O)N1Nc1ccccc1`, 34.1% (active).
As for `O=C(CN1CCOCC1)Nc1c2c(nc3c1CCC3)CCC2`, the figure is -11.5%; as for `O=C(NCc1ccncc1)C1CCN(C(=O)c2cccc(Cl)c2)CC1`, -2.02%.
Regarding `Cc1ccc(S(=O)(=O)NC(=O)N2CCCN(Cc3ccc(F)cc3)CC2)cc1`, the inhibition was 8.13%.
On to `COc1ccc(-c2cnc(SCCNC(=O)c3ccc4c(c3)OCO4)[nH]2)cc1`, for which the inhibition was -2.11%.
For `[O-][n+]1onc2c1CCc1[nH]c(-c3ccccc3)nc1-2` the value was -6.67%; for `CCN(C(=O)Cc1nc(N)n[nH]1)C1(C(=O)Nc2ccccc2)CCCCC1`, -2.08%; for `CC(NC(=O)c1ccc(S(=O)(=O)Nc2ccccc2)cc1)c1ccc(S(N)(=O)=O)cc1` (configuration not stated), 3.07%.
As for `COc1cccc(CNC(=O)COC(=O)CN2C(=O)NC3(CCCCC3C)C2=O)c1` (configuration not stated), the figure is -6.08%.
As for `COc1ccc(C(C(=O)NC(C)(C)C)N(C(=O)Cn2nnc3ccccc32)c2ccc(C(C)=O)cc2)cc1O` (configuration not stated), the figure is 1.81%; as for `CC(C)(C)c1ccc(CCC2OCC(CN3CCOCC3)O2)cc1` (configuration not stated), -4.96%; as for `O=C1c2cccc3c([N+](=O)[O-])ccc(c23)C(=O)N1CC1CCCO1` (configuration not stated), 80.1% (active).
On to `O=C(COC(=O)c1ccccc1NC(=O)c1ccco1)Nc1ccc2c(c1)OC(F)(F)O2`, for which the inhibition was -2.03%.
For the molecule `O=C(Nc1ccccc1)C1CC(=O)n2c(nc3ccccc32)N1` (configuration not stated), the inhibition was -8.18%.
Turning to `O=C(CNC(=O)OCc1ccccc1)Oc1cc2oc(=O)cc(-c3ccccc3)c2cc1Cl`, the inhibition is 52.2% (active).
For `FC(F)(F)C1CCCN(c2nsc3ccccc23)C1` (configuration not stated) the value was 31% (active); for `COc1ccc(OC)c(C(C)NC(=S)Nc2ccc(S(=O)(=O)Nc3ncccn3)cc2)c1` (configuration not stated), 2.38%; for `C/C(=C/c1ccccc1)C(=O)N1CCN(c2ccccc2)CC1`, -2.58%.
As for `COc1ccc(OC)c(CN2C(=O)CCC2(C)C(=O)NC2CCCCCC2)c1` (configuration not stated), the inhibition was -0.24%.
With `CN1CCN(S(=O)(=O)c2cccc(C(=O)N3CCc4ccccc43)c2)CC1`, the inhibition was 2.86%.
For `CCC(CC)COC(=O)C1=C(C)NC(=O)NC1c1ccc([N+](=O)[O-])cc1` (configuration not stated) the value was 7.52%.
